Experimental data reported in PubChem BioAssay (NCATS).
Records with an inconclusive call do not appear. A call without a number means that no potency is given here. Calls of active or inactive are those of the source. The call rests on the fitted dose curve; in most records, active means well fitted inhibition curve with a large enough effect; inconclusive means small, poorly fitted or top-dose-only effect; inactive means flat fitted curve, though single readings scatter.

Test system: Zika virus NS2B-NS3 protease
Experiment: Primary screen GU AMC qHTS for Zika virus inhibitors (AID 1347154); further: nearly all actives have a fitted effect of over 70% in size
Conditions: Zika NS2B-NS3 unlinked protease, AMC fluorogenic substrate; series mostly up to 54.1 µM
Summary of the method: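 Fluorogenic AMC-substrate cleavage by noncovalent NS2B-NS3 protease complex (25 nM, pH 8.0 Tris buffer with Tween 20) followed for 15 minutes at room temperature (~20% conversion). Percent inhibition from ex340/em450 signal change, fitted by 4-parameter Hill equation.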

| Structure (SMILES) | Potency |
| --- | --- |
| CN(C/C=C/C#CC(C)(C)C)Cc1cccc2ccccc12 | inactive |
| CC(N)CCCC(C)(C)O (configuration not stated) | inactive |
| CC(=O)Nc1ccc(C(=O)O)cc1 | inactive |
| NC(=O)NC1NC(=O)NC1=O (configuration not stated) | inactive |
| NC(=O)CCCCC1CCSS1 (configuration not stated) | inactive |
| CCS(=O)(=O)CCn1c([N+](=O)[O-])cnc1C | inactive |
| OCC(O)CS (configuration not stated) | inactive |
| CC(C)(C)C(=O)OCOC(=O)[C@@H]1N2C(=O)[C@@H](NC(=O)[C@H](N)c3ccccc3)[C@H]2SC1(C)C | inactive |
| COC(=O)c1ccccc1C(=O)c1ccc(OCCN2CCCCC2)cc1 | inactive |
| C1CCN2C[C@@H]3C[C@@H](CN4CCCC[C@@H]34)[C@H]2C1 | inactive |
| COc1ccccc1OCC(O)CO (configuration not stated) | inactive |
| CCOC(=O)[C@H](CCc1ccccc1)N[C@@H](C)C(=O)N1Cc2cc(OC)c(OC)cc2C[C@H]1C(=O)O | inactive |
| C[N+](C)(C)CC(O)CC(=O)[O-] (configuration not stated) | inactive |
| NCc1ccc(S(N)(=O)=O)cc1 | inactive |
| C[C@@H]1CCC[C@H](C)N1 | inactive |
| OCc1ccc(Cl)cc1Cl | inactive |
| CC(C)=CCC/C(C)=C/CO | inactive |
| c1ccc2[nH]ccc2c1 | inactive |
| O=C(CN1CCNCC1)NC1CCCCC1 | inactive |

| Structure (SMILES) | Potency |
| --- | --- |
| CCCCCCCCCCC(CO)CCCCCCCC (configuration not stated) | inactive |
| CN[C@@H]1[C@@H](O)[C@@H](O[C@@H]2[C@H](O)[C@H](O[C@H]3OC(CN)=CC[C@H]3N)[C@@H](N)C[C@H]2N)OCC1(C)O (some centres not stated) | inactive |
| CC(=O)SC[C@@H](Cc1ccccc1)C(=O)NCC(=O)OCc1ccccc1 | inactive |
| CC(=O)N[C@@H](Cc1ccc(O)cc1)C(=O)O | inactive |
| CC1(c2ccccc2)OC(C(=O)O)=CC1=O (configuration not stated) | inactive |
| CCOc1ccccc1O[C@H](c1ccccc1)[C@H]1CNCCO1 | inactive |
| Cc1ccc(S(=O)(=O)NC(=O)NC2CCCCCCC2)cc1 | inactive |
| O=C(O)/C=C/c1ccc(Cn2ccnc2)cc1 | inactive |
| O=C(O)c1ccc(OCCCOc2ccc(C(=O)O)cc2)cc1 | inactive |
| Cc1cc(C)nc(NS(=O)(=O)c2ccc(N)cc2)n1 | inactive |
| CCCNC(C)C(=O)Nc1c(C)csc1C(=O)OC (configuration not stated) | inactive |
| NS(=O)(=O)c1cc(-c2nn[nH]n2)c(NCc2cccs2)cc1Cl | inactive |
| CCCC(O)C(CC)CO (configuration not stated) | inactive |
| O=C1c2ccccc2S(=O)(=O)N1CCCCN1CCN(c2ncccn2)CC1 | inactive |
| NS(=O)(=O)c1cc(C2(O)NC(=O)c3ccccc32)ccc1Cl (configuration not stated) | inactive |
| Nc1ncnc2c1ncn2[C@@H]1O[C@H](COP(=O)(O)O)[C@@H](O)[C@H]1O | inactive |
| CCN[C@H]1CN(CCCOC)S(=O)(=O)c2sc(S(N)(=O)=O)cc21 | inactive |
| Cc1[nH]c(C)c(Cl)c(=O)c1Cl | inactive |
